Common to all, as to assay: DAPPL (digital affinity profiling via proximity ligation, sequencing); 10 mM Tris-HCl pH 7.5, 50 mM NaCl, 1 mM DTT, 4% glycerol, room temperature, 30 min; GST-TFs on glutathione beads, 16-mer random dsDNA library, 0.1% formaldehyde crosslink after washing; high values mean tight binding
The target in one assay is T1, FEV (Homo sapiens, UniProt Q99581 1-238).
T1 sequence: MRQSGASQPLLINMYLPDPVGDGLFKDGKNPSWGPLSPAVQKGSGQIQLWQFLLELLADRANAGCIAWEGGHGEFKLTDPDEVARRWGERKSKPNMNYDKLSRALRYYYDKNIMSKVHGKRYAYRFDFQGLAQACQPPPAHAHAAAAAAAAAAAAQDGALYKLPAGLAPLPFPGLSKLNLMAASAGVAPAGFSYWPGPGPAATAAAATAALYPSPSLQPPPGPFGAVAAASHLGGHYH
The note with it: protein: recombinant; tags: N-terminal GST; dsDNA, one strand shown. The procedure, abridged: (§1)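 Binding signal is defined as a hexamer's read frequency for one factor over its frequency for the tag-only sample. To obtain reads, GST-fused human transcription factors were expressed in yeast, captured on glutathione beads, barcoded with DNA and pooled with that sample. Pools met 200 nmole of a 16-mer random double-stranded DNA library in Tris/NaCl/DTT/glycerol buffer for 30 min at room temperature before washing, 0.1% formaldehyde crosslinking, proximity ligation (BsaI/T4 ligase, 1 h, 37 °C), PCR and Illumina NextSeq500 sequencing.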

In another assay the target is ETV5 (Homo sapiens, UniProt P41161 1-510). The note with it: protein: recombinant; tags: N-terminal GST; dsDNA, one strand shown. The procedure, abridged: as §1
Sequence of ETV5 (P41161 whole entry): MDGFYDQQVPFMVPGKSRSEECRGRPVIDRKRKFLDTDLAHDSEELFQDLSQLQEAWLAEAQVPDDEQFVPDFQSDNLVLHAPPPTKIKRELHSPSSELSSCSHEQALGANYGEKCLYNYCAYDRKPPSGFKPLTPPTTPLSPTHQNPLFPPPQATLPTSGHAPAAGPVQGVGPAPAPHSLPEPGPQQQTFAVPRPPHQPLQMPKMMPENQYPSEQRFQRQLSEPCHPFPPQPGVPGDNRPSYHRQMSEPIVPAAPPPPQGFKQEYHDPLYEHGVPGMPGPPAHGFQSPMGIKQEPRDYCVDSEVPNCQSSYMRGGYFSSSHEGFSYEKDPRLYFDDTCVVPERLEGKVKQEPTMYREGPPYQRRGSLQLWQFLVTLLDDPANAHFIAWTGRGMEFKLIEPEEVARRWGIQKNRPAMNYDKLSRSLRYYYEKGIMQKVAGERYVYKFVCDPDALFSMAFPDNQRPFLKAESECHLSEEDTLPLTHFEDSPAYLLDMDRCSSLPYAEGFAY
In a further assay the target is HSF1 (Homo sapiens, UniProt Q00613 1-529). The note with it: protein: recombinant; tags: N-terminal GST; chain copies: 3; dsDNA, one strand shown. The procedure, abridged: as §1
Sequence of HSF1 (Q00613 whole entry): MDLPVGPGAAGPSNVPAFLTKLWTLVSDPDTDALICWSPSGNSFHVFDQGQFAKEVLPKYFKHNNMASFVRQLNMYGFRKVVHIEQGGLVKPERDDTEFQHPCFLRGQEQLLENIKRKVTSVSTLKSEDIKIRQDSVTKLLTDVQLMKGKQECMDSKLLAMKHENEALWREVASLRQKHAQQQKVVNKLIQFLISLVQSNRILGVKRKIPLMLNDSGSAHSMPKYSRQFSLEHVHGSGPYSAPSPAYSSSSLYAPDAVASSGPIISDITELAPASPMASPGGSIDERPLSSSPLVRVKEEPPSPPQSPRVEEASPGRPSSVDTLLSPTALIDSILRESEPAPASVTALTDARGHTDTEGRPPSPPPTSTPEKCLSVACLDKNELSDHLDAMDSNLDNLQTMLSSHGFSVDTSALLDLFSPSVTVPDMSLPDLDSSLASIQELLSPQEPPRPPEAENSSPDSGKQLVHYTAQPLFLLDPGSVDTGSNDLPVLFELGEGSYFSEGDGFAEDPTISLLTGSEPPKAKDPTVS
Another assay addresses T2, SPIC (Homo sapiens, UniProt Q8N5J4 1-248).
T2 sequence: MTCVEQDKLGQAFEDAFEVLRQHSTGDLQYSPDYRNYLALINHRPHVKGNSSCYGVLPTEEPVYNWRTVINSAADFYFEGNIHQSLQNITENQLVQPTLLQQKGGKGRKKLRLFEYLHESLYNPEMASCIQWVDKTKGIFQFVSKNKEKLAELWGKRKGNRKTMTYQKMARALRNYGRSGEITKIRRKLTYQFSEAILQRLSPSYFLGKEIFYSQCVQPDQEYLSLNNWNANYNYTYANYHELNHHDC
Particulars: protein: recombinant; tags: N-terminal GST; dsDNA, one strand shown. The gist of the method: as §1

A further assay addresses ELF4 (Homo sapiens, UniProt Q99607 1-663). The note with it: protein: recombinant; tags: N-terminal GST; dsDNA, one strand shown. The procedure, abridged:
as §1

The next assay concerns the target T3, ELK4 (Homo sapiens, UniProt P28324-2 1-405).
T3 sequence: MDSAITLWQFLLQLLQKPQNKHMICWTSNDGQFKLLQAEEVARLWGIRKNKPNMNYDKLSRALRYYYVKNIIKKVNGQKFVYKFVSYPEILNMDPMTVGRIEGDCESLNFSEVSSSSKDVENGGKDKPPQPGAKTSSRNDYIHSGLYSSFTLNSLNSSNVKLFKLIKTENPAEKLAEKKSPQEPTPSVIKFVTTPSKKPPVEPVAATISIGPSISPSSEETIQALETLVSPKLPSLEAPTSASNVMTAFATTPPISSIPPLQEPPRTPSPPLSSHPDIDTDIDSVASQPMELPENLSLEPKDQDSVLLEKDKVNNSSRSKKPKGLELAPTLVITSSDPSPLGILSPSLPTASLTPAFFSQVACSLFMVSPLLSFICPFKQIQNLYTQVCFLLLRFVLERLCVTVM
Particulars: protein: recombinant; tags: N-terminal GST; dsDNA, one strand shown. The gist of the method:
as §1

The target in the next assay is T4, ETV2 (Homo sapiens, UniProt O00321 1-342).
T4 sequence: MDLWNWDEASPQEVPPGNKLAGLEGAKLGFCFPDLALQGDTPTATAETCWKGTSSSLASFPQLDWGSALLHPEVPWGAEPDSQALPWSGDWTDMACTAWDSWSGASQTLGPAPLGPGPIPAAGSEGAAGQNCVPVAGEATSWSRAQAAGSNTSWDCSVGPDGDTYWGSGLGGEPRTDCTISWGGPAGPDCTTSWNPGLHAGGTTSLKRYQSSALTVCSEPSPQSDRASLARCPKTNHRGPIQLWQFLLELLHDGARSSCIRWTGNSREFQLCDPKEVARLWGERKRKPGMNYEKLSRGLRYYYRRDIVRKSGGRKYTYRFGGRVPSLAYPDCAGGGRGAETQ
The note with it: protein: recombinant; tags: N-terminal GST; dsDNA, one strand shown. The procedure, abridged:
as §1

In another assay the target is T5, ELF3 (Homo sapiens, UniProt P78545 1-371).
T5 sequence: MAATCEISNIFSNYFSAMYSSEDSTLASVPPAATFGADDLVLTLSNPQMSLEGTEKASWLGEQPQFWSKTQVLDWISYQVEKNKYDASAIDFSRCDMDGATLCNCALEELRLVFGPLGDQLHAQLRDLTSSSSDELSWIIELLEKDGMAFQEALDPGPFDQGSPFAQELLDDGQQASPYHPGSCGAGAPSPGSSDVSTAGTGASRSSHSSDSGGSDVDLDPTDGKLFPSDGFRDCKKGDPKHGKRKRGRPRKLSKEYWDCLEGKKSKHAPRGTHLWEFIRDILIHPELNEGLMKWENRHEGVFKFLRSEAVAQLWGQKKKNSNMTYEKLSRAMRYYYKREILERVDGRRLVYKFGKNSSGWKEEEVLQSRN
Particulars: protein: recombinant; tags: N-terminal GST; dsDNA, one strand shown. The gist of the method: as §1

The next assay has as its target CRX (Homo sapiens, UniProt O43186 1-299). Particulars: protein: recombinant; tags: N-terminal GST; dsDNA, one strand shown. The gist of the method:
as §1

The target in the next assay is ETV1 (Homo sapiens, UniProt P50549 1-477). The note with it: protein: recombinant; tags: N-terminal GST; dsDNA, one strand shown. The procedure, abridged: as §1
Sequence of ETV1 (P50549 whole entry): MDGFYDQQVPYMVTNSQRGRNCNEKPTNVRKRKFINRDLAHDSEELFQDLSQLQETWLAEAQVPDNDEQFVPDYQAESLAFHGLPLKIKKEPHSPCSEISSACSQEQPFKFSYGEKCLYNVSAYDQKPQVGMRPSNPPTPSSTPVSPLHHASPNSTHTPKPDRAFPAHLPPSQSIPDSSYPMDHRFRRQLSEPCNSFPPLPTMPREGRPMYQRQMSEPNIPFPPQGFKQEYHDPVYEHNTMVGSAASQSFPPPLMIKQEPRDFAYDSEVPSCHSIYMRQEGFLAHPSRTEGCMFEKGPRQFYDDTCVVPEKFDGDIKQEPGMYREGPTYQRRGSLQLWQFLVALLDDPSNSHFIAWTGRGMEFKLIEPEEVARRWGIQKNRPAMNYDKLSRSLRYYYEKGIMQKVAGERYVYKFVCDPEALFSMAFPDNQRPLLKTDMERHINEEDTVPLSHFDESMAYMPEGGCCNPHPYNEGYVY
Another assay has as its target T6, ERF (Homo sapiens, UniProt P50548 1-548).
T6 sequence: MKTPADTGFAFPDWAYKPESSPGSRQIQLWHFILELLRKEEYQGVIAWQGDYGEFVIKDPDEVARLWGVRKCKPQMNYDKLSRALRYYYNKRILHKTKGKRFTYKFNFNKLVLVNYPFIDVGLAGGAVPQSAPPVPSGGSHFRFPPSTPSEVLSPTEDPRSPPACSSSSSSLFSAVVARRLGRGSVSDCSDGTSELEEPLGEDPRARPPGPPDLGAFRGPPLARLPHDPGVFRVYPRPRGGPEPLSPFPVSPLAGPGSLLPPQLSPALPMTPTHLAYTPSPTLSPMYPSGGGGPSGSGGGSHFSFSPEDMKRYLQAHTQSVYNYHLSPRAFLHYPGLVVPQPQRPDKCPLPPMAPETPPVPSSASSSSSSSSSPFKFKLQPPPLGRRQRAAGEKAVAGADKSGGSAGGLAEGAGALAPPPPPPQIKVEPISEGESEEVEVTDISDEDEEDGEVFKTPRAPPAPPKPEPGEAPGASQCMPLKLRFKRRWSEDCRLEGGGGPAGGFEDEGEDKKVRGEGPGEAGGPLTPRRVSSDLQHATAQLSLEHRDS
Particulars: protein: recombinant; tags: N-terminal GST; dsDNA, one strand shown. The gist of the method:
as §1

The next assay concerns the target T7, ETV3L (Homo sapiens, UniProt Q6ZN32 1-361).
T7 sequence: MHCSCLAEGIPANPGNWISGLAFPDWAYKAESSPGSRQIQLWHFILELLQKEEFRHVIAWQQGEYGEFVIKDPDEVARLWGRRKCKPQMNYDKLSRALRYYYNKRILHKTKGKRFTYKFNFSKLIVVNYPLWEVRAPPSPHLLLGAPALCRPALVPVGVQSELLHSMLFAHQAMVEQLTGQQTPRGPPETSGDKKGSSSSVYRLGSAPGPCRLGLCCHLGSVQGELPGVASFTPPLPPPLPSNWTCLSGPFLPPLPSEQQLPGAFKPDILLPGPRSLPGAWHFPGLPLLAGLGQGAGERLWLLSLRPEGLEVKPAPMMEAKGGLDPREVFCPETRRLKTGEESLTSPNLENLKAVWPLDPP
Particulars: protein: recombinant; tags: N-terminal GST; dsDNA, one strand shown. The procedure, abridged: as §1

Another assay addresses T8, ETS2 (Homo sapiens, UniProt P15036 1-469).
T8 sequence: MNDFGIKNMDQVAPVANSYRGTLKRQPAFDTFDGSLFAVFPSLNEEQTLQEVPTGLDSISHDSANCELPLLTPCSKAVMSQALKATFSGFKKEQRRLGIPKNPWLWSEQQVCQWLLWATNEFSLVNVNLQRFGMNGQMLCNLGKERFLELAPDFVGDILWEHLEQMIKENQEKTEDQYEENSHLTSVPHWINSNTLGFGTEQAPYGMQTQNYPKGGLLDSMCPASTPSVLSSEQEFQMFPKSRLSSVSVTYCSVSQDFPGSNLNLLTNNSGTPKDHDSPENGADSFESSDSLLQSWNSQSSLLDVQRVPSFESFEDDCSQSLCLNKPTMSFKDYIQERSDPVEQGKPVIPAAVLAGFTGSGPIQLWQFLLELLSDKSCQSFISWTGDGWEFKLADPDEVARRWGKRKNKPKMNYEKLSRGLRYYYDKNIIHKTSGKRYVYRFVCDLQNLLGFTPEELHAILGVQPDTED
The note with it: protein: recombinant; tags: N-terminal GST; dsDNA, one strand shown. The gist of the method: as §1

The target of another assay is T9, SPDEF (Homo sapiens, UniProt O95238 1-335).
T9 sequence: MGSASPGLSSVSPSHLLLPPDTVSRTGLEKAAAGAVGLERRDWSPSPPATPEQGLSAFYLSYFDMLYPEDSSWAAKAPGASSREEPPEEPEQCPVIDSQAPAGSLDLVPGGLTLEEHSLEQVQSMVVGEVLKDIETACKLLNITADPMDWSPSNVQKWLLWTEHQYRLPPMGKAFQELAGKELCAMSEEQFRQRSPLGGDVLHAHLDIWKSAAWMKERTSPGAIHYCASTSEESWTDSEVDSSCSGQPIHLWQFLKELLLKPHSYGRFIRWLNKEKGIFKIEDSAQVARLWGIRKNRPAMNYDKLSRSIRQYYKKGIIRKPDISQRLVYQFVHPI
The note with it: protein: recombinant; tags: N-terminal GST; dsDNA, one strand shown. The gist of the method: as §1

The next assay addresses T10, ETV7 (Homo sapiens, UniProt Q9Y603 1-341).
T10 sequence: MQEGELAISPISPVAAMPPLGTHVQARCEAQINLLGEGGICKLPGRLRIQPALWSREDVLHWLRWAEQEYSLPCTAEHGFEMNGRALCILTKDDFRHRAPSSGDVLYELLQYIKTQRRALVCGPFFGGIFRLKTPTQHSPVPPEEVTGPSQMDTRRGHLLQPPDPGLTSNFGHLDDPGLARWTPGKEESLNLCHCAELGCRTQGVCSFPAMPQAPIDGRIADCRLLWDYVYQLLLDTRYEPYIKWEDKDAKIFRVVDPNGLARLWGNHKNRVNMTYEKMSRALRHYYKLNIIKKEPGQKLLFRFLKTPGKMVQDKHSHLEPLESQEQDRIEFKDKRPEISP
Particulars: protein: recombinant; tags: N-terminal GST; dsDNA, one strand shown. The gist of the method:
as §1

For a further assay, the target named is T11, ELF5 (Homo sapiens, UniProt Q9UKW6-2 1-255).
T11 sequence: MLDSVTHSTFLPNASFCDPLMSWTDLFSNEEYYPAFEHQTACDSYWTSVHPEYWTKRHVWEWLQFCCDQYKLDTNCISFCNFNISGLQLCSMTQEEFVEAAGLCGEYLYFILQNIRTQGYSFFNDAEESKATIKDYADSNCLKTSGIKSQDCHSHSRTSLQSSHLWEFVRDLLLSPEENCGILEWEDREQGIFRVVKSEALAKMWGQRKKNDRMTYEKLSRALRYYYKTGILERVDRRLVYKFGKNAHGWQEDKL
The note with it: protein: recombinant; tags: N-terminal GST; dsDNA, one strand shown. The gist of the method: as §1

For another assay, the target named is T12, ETV3 (Homo sapiens, UniProt P41162-2 1-143).
T12 sequence: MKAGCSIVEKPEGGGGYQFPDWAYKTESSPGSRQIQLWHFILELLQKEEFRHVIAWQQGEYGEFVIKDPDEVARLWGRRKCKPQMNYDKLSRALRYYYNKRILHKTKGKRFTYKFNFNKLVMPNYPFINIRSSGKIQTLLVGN
Particulars: protein: recombinant; tags: N-terminal GST; dsDNA, one strand shown. The procedure, abridged:
as §1

A further assay has as its target ETV6 (Homo sapiens, UniProt P41212 1-452). Particulars: protein: recombinant; tags: N-terminal GST; dsDNA, one strand shown. The procedure, abridged:
as §1

Sequence of ELF4 (Q99607 whole entry): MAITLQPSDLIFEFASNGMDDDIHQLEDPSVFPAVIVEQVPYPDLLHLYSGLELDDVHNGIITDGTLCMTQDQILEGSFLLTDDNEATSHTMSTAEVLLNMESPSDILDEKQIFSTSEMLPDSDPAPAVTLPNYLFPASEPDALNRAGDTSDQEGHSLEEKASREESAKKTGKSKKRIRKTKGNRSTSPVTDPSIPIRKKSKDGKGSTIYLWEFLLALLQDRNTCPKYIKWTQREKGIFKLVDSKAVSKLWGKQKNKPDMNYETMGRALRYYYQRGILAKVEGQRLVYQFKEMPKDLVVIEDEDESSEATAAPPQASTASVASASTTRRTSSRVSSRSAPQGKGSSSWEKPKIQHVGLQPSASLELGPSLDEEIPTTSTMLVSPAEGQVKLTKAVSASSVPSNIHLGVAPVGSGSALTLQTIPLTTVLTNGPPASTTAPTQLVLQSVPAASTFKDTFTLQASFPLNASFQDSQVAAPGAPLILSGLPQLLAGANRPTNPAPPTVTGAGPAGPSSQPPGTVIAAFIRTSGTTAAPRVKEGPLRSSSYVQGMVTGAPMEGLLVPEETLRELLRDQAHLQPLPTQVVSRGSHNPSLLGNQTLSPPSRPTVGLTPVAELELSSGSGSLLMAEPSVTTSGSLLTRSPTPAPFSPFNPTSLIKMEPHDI
Sequence of CRX (O43186 whole entry): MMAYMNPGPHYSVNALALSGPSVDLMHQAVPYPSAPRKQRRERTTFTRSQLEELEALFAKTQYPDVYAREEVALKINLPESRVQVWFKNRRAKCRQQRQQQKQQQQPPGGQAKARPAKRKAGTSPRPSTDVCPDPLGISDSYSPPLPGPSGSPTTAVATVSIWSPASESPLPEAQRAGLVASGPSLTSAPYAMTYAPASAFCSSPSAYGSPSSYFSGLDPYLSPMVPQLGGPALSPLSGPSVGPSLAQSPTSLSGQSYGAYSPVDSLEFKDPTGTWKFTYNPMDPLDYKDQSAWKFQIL
Sequence of ETV6 (P41212 whole entry): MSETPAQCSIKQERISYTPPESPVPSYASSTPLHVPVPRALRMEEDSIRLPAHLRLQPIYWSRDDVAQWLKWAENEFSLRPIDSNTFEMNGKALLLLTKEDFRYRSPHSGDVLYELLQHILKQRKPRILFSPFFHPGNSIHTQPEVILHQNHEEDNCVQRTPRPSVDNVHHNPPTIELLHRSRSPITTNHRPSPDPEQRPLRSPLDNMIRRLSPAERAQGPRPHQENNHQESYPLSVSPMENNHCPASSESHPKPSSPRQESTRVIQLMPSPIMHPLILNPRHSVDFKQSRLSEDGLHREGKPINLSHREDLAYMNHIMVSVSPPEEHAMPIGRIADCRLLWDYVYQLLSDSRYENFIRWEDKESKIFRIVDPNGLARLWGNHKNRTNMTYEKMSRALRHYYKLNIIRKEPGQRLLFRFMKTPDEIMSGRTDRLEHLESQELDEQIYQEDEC

On to AAAACT, for which the binding signal with FEV was 1.16 fold enrichment (6-mer frequency, TF over GST control); with ETV5, 1.15 fold enrichment (6-mer frequency, TF over GST control); in the assay with HSF1, 1.18 fold enrichment (6-mer frequency, TF over GST control); with SPIC it was 1.23 fold enrichment (6-mer frequency, TF over GST control); in the assay with ELF4 it was 1.21 fold enrichment (6-mer frequency, TF over GST control); with ELK4 it was 1.1 fold enrichment (6-mer frequency, TF over GST control). Besides, the binding signal with ETV2 was 1.19 fold enrichment (6-mer frequency, TF over GST control); with ELF3 it was 1.12 fold enrichment (6-mer frequency, TF over GST control); with CRX it was 1.16 fold enrichment (6-mer frequency, TF over GST control); with ETV1 it was 1.13 fold enrichment (6-mer frequency, TF over GST control); in the assay with ERF, 1.2 fold enrichment (6-mer frequency, TF over GST control); with ETV3L it was 1.19 fold enrichment (6-mer frequency, TF over GST control). The binding signal was 1.24 fold enrichment (6-mer frequency, TF over GST control) in the assay with ETS2; 1.09 fold enrichment (6-mer frequency, TF over GST control) in the assay with SPDEF; 1.29 fold enrichment (6-mer frequency, TF over GST control) in the assay with ETV7; 1.27 fold enrichment (6-mer frequency, TF over GST control) in the assay with ELF5; 1.21 fold enrichment (6-mer frequency, TF over GST control) with ETV3; 1.19 fold enrichment (6-mer frequency, TF over GST control) with ETV6.

The record behind these values is PMC7862700, “An all-to-all approach to the identification of sequence-specific readers for epigenetic DNA modifications on cytosine”.
